PubChem BioAssay
For some assays here: Measured potencies and affinities stand elsewhere. Activity calls are given as the source filed them.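 The calls were made as follows, unless noted: active = calcium signal ratio cut to more than 3 SD under the fully stimulated control mean yet still positive, in both repeats and the primary screen; inactive = the rest.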

Tests used:
[1] = tested on: TRPC4 beta (transient receptor potential cation channel C4), mouse; assay: TRPC4 cation channel opening, retest – cell-based, Fluo4 calcium, HEK293 TRPC4beta/mu-opioid, duplicates, 10 µM, confirmation (AID 2426;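 active = fluorescence ratio normalized to control raised more than 50% in primary screen plus both repeat runs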;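 also: percent rise of integrated ratio over buffer wells lacking compound which define 0%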); details: Fluo4 calcium fluorescence, at 10 µM; stronger effect = higher value
[2] = tested on: transient receptor potential cation channel C4 beta (TRPC4), mouse; assay: TRPC4 cation channel opening, second retest – cell-based, second round, Fluo4, HEK293 TRPC4beta/mu-opioid, 1 µM, confirmation (AID 2461;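 active = primary screen active and over 50% activation in each of two duplicate runs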;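 as to activation: 0% = wells without test compound as baseline of integrated fluorescence ratio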); details: Fluo4 calcium fluorescence, at 1 µM; stronger effect = higher value
[3] = tested on: TRPC4 (transient receptor potential cation channel C4 beta), mouse; assay: potentiation of DAMGO EC20 TRPC4 response – cell-based, second round, Fluo-4, HEK293 TRPC4beta/mu-opioid, 1 µM, confirmation (AID 2554;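 active = primary screen hit whose fluorescence ratio, in both repeats, exceeds the weak agonist control mean by 3 SD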); details: DAMGO EC20, Fluo-4 calcium flux, at 1 µM; stronger effect = higher value
[4] = tested on: TRPC4 beta (transient receptor potential cation channel C4), mouse; assay: potentiation of DAMGO EC20 TRPC4 response – cell-based, Fluo-4, HEK293 TRPC4beta/mu-opioid, confirmation (AID 2555;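 active = primary screen hit whose calcium fluorescence ratio, in both repeats, exceeds the weak agonist control mean by 3 SD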); details: DAMGO EC20, Fluo-4 calcium flux, at 10 µM; stronger effect = higher value
[5] = target: Short transient receptor potential channel 4 (Mus musculus) (UniProt Q9QUQ5); assay: blockers of DAMGO-evoked TRPC4 calcium flux – cell-based, Fluo4, HEK293 TRPC4beta/mu-opioid, confirmation (AID 2636;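 active = calcium signal cut by more than 3 SD below the full-agonist control yet still positive, in both repeats and the earlier primary screen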); details: at 10 µM; stronger effect = higher value
[6] = target: Short transient receptor potential channel 4 (Mus musculus) (UniProt Q9QUQ5); assay: blockers of DAMGO-evoked TRPC4 calcium flux – cell-based, second round, Fluo4, HEK293 TRPC4beta/mu-opioid, 1 µM, confirmation (AID 2637); details: at 1 µM; stronger effect = higher value
[7] = target: Short transient receptor potential channel 4 (Mus musculus) (UniProt Q9QUQ5); assay: potentiation of DAMGO-evoked TRPC4 calcium signal – cell-based, HEK293 TRPC4/mu-opioid, Fluo-4 calcium, EC20 DAMGO, dose response (AID 434941;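 active = earlier screen potentiator hit that boosts the TRPC4 ion channel at some dose, with a dose response; inactive = no potentiation, no dose response, or not a prior hit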;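 also: calcium entry triggered by an EC20 dose of DAMGO at the co-expressed mu-opioid receptor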)
[8] = target: Short transient receptor potential channel 4 (Mus musculus) (UniProt Q9QUQ5); assay: block of DAMGO-driven TRPC4 calcium entry – cell-based, HEK293 TRPC4/mu-opioid, Fluo-4 calcium, dose response (AID 434942;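 active = primary screen inhibitor hit that blocks the TRPC4 channel at some tested dose, yielding a dose curve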)
[9] = target: Short transient receptor potential channel 6 (Mus musculus) (UniProt Q61143); assay: TRPC6 blockade by TRPC4 inhibitor hits – cell-based, HEK293, membrane potential dye, duplicate, selectivity assay for TRPC4 inhibitor project, confirmation (AID 434948;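 active = active in primary screen and both duplicates, each dropping signal beyond three positive-control SD with fluorescence still positive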); details: HEK293 TRPC6, membrane potential dye fluorescence, at 10 µM; inhibition: stronger effect = higher value, stimulated with maximal-effect acetylcholine unless noted; outcome: stimulated with maximal-effect acetylcholine unless noted
[10] = target: Short transient receptor potential channel 6 (Mus musculus) (UniProt Q61143); assay: TRPC6 opening by TRPC4 activator hits – cell-based, HEK293, membrane potential dye, duplicate, selectivity assay for TRPC4 activator project, confirmation (AID 434950;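 active = membrane potential signal rise above negative control mean plus 3 SD in both duplicates, also active in the earlier TRPC4 screen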;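 as to activation: 0% = buffer only wells and 100% = acetylcholine maximal-effect wells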); details: HEK293 TRPC6, membrane potential fluorescence, at 10 µM; activation: stronger effect = higher value; outcome: activation
[11] = target: Short transient receptor potential channel 6 (Mus musculus) (UniProt Q61143); assay: positive modulators of mouse TRPC6 channel – HEK293 cells, membrane potential dye, duplicate, selectivity assay for TRPC4 potentiator project, confirmation (AID 434952;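 active = compound raising the membrane signal above positive-control mean plus 3 SD in both repeats, and a primary screen hit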); details: HEK293 TRPC6, membrane potential dye fluorescence, at 10 µM; maximal acetylcholine added after compound unless noted
[12] = target: Short transient receptor potential channel 4 (Mus musculus) (UniProt Q9QUQ5); assay: calcium flux activators in TRPC4/5HT1a cells, counter-screen for TRPC4 activator project, cell-based, second counter screen, HEK293 TRPC4/5HT1a, Fluo-4 (AID 434977;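 active = calcium signal rise above buffer-control mean plus 5 SD in both duplicates, and also a hit in the primary screen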;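 as to activation: plate controls were assay buffer for no effect and maximal serotonin response for full effect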); details: Fluo-4 calcium flux, at 10 µM; stronger effect = higher value
[13] = serotonin-gated TRPC4 signal block – cell-based, second counter screen, HEK293 TRPC4/5HT1a, Fluo-4, counter-screen for TRPC4 inhibitor project, confirmation (AID 434978;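 active = primary screen active whose calcium signal fell more than 3 SD beyond the full-serotonin control mean in both duplicate plates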;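 also: serotonin given first at submaximal then at maximal dose after compound preincubation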); details: Fluo-4 calcium flux, at 10 µM; inhibition: stronger effect = higher value, serotonin added to trigger calcium flux unless noted; outcome: serotonin added to trigger calcium flux unless noted
[14] = tested on: TRPC4 (mouse), co-expressed with 5HT1a in HEK293; assay: enhancement of serotonin-evoked TRPC4 response – cell-based, second counter screen, HEK293 TRPC4/5HT1a, Fluo-4, counter-screen for TRPC4 potentiator project, confirmation (AID 434979;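 active = signal rise over 3 SD above mean of control wells given weak agonist, in both repeats and first screen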); details: Fluo-4 calcium flux, at 10 µM; outcome: serotonin added at its EC20 dose unless noted; potentiation: stronger effect = higher value, serotonin added at its EC20 dose unless noted
[15] = nonspecific calcium rise without TRPC4 – cell-based, HEK293 mu-opioid receptor line, counter-screen for TRPC4 activator project, confirmation (AID 449723;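 active = hit in primary screen, with calcium signal over 5 SD above buffer well mean in both duplicates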;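 also: counter screen cells carry the mu-opioid receptor alone and lack TRPC4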); details: HEK293 mu-opioid cells, Fluo-4 calcium fluorescence, at 10 µM; stronger effect = higher value
[16] = nonspecific potentiation of DAMGO calcium response – cell-based, HEK293 mu-opioid receptor line, counter-screen for TRPC4 allosteric potentiator project, confirmation (AID 449724;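 active = calcium signal rise more than 3 SD above the low-dose agonist control mean, in both duplicate plates and the primary screen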); details: HEK293 mu-opioid receptor cells, Fluo-4 calcium flux, at 10 µM; compound added before EC20 DAMGO stimulus unless noted

Sequence of Short transient receptor potential channel 4 (Mus musculus) (Q9QUQ5 whole entry, looked up): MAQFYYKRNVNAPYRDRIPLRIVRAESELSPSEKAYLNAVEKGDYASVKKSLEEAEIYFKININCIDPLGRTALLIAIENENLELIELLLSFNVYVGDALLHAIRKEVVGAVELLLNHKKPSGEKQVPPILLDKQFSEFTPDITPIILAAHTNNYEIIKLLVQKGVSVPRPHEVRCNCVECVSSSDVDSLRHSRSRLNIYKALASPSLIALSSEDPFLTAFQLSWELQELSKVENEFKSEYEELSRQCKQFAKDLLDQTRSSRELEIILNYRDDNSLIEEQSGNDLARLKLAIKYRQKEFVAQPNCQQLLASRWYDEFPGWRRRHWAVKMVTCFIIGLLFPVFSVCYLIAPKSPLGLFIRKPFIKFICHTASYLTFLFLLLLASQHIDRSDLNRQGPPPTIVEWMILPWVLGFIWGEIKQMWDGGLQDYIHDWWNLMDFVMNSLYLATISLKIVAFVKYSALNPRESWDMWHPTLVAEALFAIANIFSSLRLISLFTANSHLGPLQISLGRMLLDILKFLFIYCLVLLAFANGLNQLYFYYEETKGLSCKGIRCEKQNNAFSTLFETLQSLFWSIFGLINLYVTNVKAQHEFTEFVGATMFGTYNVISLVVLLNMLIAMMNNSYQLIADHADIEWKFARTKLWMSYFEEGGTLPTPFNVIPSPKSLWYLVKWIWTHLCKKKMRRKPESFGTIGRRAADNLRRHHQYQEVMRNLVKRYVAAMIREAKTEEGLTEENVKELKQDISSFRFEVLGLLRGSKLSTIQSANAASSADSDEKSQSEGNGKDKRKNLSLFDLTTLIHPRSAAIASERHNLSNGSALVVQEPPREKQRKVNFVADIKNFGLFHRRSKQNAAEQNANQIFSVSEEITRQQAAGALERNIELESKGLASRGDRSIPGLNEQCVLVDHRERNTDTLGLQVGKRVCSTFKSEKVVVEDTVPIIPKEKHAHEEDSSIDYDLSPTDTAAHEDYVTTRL
Sequence of Short transient receptor potential channel 6 (Mus musculus) (Q61143 whole entry, looked up): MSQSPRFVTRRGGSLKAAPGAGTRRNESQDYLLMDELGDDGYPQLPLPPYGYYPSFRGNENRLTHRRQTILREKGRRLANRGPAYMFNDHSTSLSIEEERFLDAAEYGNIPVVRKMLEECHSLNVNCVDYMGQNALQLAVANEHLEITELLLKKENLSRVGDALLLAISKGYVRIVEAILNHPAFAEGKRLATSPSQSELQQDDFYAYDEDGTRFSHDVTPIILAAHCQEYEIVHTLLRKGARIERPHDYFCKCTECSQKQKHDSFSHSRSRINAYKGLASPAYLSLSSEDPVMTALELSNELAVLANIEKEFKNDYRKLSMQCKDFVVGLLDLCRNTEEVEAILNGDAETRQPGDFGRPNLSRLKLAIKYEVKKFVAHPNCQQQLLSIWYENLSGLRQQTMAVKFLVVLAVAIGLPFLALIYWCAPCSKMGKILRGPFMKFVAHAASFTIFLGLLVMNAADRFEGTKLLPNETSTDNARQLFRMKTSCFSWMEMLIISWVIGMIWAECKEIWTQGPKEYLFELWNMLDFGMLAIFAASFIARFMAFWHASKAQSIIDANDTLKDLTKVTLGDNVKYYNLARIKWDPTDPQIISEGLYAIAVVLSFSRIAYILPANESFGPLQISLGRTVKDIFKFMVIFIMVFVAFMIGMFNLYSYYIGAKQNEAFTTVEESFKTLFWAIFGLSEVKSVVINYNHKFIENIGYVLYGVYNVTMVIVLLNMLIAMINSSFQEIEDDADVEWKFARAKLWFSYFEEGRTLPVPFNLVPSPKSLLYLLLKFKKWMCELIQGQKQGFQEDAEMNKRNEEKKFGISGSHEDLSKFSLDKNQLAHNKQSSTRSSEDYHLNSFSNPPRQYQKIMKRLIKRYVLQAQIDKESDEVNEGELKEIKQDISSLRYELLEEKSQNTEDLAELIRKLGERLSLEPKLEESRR

CC1(C)CC(CCNCc2ccc3c(c2)OCO3)(Cc2ccccc2)CCO1 (centres undefined)
inactive: outcome [2] | outcome [3] | outcome [4] | outcome [5] | outcome [6] | outcome [7] | outcome [8] | outcome [9] | outcome [11] | outcome [13] | outcome [14] | outcome [15] | outcome [16]
active: activation [1] 169% | activation [10] 70% | activation [12] 5.46%

Clc1ccc2sc(C3CCNCC3)nc2c1
active: activation [1] 210% | activation [2] 166% | activation [12] 82.6%
inactive: outcome [3] | outcome [4] | outcome [5] | outcome [6] | outcome [7] | outcome [8] | outcome [9] | outcome [10] | outcome [11] | outcome [13] | outcome [14] | outcome [15] | outcome [16]

O=C(CCCc1ccccc1)NCCc1cnc[nH]1
active: activation [1] 137% | activation [12] 35.3%
inactive: outcome [2] | outcome [3] | outcome [4] | outcome [5] | outcome [6] | outcome [7] | outcome [8] | outcome [9] | outcome [10] | outcome [11] | outcome [13] | outcome [14] | outcome [15] | outcome [16]

Cc1cc(-c2ccccc2)cc(C)[n+]1Cc1ccccc1
active: activation [1] 142%
inactive: outcome [2] | outcome [3] | outcome [4] | outcome [5] | outcome [6] | outcome [7] | outcome [8] | outcome [9] | outcome [10] | outcome [11] | outcome [12] | outcome [13] | outcome [14] | outcome [15] | outcome [16]

c1ccc2oc(N3CCNCC3)nc2c1
inactive: outcome [3] | outcome [5] | outcome [6] | outcome [7] | outcome [8] | outcome [9] | outcome [10] | outcome [11] | outcome [13] | outcome [15] | outcome [16]
active: activation [1] 81% | activation [2] 53% | potentiation [4] 19% | activation [12] 24.8% | potentiation [14] 31.8%

O=C(c1ccc2c3c(cccc13)CC2)C1CCCN(CC2CC2)C1 (centres undefined)
inactive: outcome [3] | outcome [4] | outcome [5] | outcome [6] | outcome [7] | outcome [8] | outcome [9] | outcome [11] | outcome [13] | outcome [14] | outcome [15] | outcome [16]
active: activation [1] 164% | activation [2] 79% | activation [10] 75.5% | activation [12] 61.9%

CNCCc1nc(N)n[nH]1
active: activation [1] 160% | activation [2] 172% | activation [12] 146%
inactive: outcome [3] | outcome [4] | outcome [5] | outcome [6] | outcome [7] | outcome [8] | outcome [9] | outcome [10] | outcome [11] | outcome [13] | outcome [14] | outcome [15] | outcome [16]

NC(N)=N/N=C/c1ccc(N(c2ccccc2)c2ccccc2)cc1
inactive: outcome [2] | outcome [3] | outcome [4] | outcome [5] | outcome [6] | outcome [7] | outcome [8] | outcome [9] | outcome [10] | outcome [11] | outcome [13] | outcome [14] | outcome [16]
active: activation [1] 60% | activation [12] 48.2% | activation [15] 20.3%

c1ccc2sc(C3CCCNC3)nc2c1 (centres undefined)
inactive: outcome [3] | outcome [4] | outcome [5] | outcome [6] | outcome [7] | outcome [8] | outcome [9] | outcome [11] | outcome [13] | outcome [14] | outcome [15] | outcome [16]
active: activation [1] 170% | activation [2] 115% | activation [10] 44% | activation [12] 95.3%

CCc1n[nH]c(CCN)n1
active: activation [1] 178% | activation [12] 48.7%
inactive: outcome [2] | outcome [3] | outcome [4] | outcome [5] | outcome [6] | outcome [7] | outcome [8] | outcome [9] | outcome [10] | outcome [11] | outcome [13] | outcome [14] | outcome [15] | outcome [16]

Cc1ccc(C)c(NC(=S)NCCc2cnc[nH]2)c1
active: activation [1] 137% | activation [12] 69.3%
inactive: outcome [2] | outcome [3] | outcome [4] | outcome [5] | outcome [6] | outcome [7] | outcome [8] | outcome [9] | outcome [10] | outcome [11] | outcome [13] | outcome [14] | outcome [15] | outcome [16]

N=c1c[n+](CC23CC4CC(CC(C4)C2)C3)[n-]o1
active: activation [1] 294% | activation [2] 114% | activation [10] 38%
inactive: outcome [3] | outcome [4] | outcome [5] | outcome [6] | outcome [7] | outcome [8] | outcome [9] | outcome [11] | outcome [12] | outcome [13] | outcome [14] | outcome [15] | outcome [16]

CC1CN(c2ccc([N+](=O)[O-])c3cccnc23)CC(C)N1 (centres undefined)
active: activation [1] 108% | activation [2] 81% | activation [12] 35.7%
inactive: outcome [3] | outcome [4] | outcome [5] | outcome [6] | outcome [7] | outcome [8] | outcome [9] | outcome [10] | outcome [11] | outcome [13] | outcome [14] | outcome [15] | outcome [16]

CCN1CCN(Cc2cc(Br)cc(Br)c2O)CC1
inactive: outcome [3] | outcome [4] | outcome [5] | outcome [6] | outcome [7] | outcome [8] | outcome [9] | outcome [11] | outcome [13] | outcome [14] | outcome [15] | outcome [16]
active: activation [1] 221% | activation [2] 133% | activation [10] 38.5% | activation [12] 70.3%
